For eleven compounds, outcome, caspase-3 activation and Potency results are on record in PubChem BioAssay (NCATS).

Values without a mark were called inactive. Records with an inconclusive call do not appear. The source made the active and inactive calls. Unless noted, calls come from the whole dose curve; as a rule, active = well fitted curve in the direction sought with a large enough effect; inconclusive = small, poorly fitted or top-dose-only effect, or another doubt; inactive = no such curve, though single readings can be large; an effect the other way counts as inactive or inconclusive.

A short description of test [1]: Cell Viability - Mesenchymal (AID 546).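 Note: cells exposed to compound for 40 hours before reading.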 The settings on record: mesenchymal cells viability, qHTS; series mostly up to 91.7 µM. In short, it runs like this:
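In this qHTS cytotoxicity format, glomerulus-derived human mesenchymal kidney cells received compound for 40 hr, then luciferase-based ATP quantitation. Concentration-response data were fitted with the Hill equation.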

Test [2] can be described thus: Cellular Toxicity (caspase-3) HepG2 (AID 654).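 Note: cells exposed to compound for 16 hours before reading; 0% = DMSO alone and 100% = caspase signal from 100 µM tamoxifen.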 The settings on record: HepG2 caspase-3 activation, luminescence, 0% = DMSO only, 100% = tamoxifen; series mostly up to 92.2 µM. In short, it runs like this: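 Concentration-response AC50 values reflect caspase-3/7 induction in HepG2 cells after 16 hours of compound exposure, quantified by luminescence from liberated aminoluciferin and referenced to 100 uM tamoxifen as full stimulation.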

Test [3] can be described thus: Cellular Toxicity (caspase-3) Jurkat (AID 655).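 Note: cells exposed to compound for 16 h at 37 °C before reading.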 The settings on record: Jurkat caspase-3 activation, luminescence, DMSO = 0%, tamoxifen = 100%; at 92.2 µM (top of the series). The essentials: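 Caspase 3/7 activation is scored as increased luminescence in Jurkat cells cultured with compound for 16 hours in complete medium. AC50 values come from Hill fits of qHTS concentration-response data normalized to DMSO and 100 uM tamoxifen controls.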

A short description of test [4]: Cellular Toxicity (caspase-3) HUV-EC-C (AID 656). The settings on record: HUV-EC-C cells, caspase-3 activation (apoptosis), vehicle = 0, 100 µM tamoxifen = 100%; series mostly up to 92.2 µM. In short, it runs like this: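 Read-out: luminescence proportional to caspase 3/7 activity, measured 20 min after adding Caspase-Glo 3/7 reagent. Cells (HUV-EC-C) had received compound for 16 hr at 37°C. Increases relative to DMSO and 100 uM tamoxifen gave concentration-response AC50 values.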

The nature of test [5]: Cellular Toxicity (caspase-3) SHSY5Y (AID 657). The following applies: SH-SY5Y caspase-3 activation, DMSO zero, 10 µM staurosporine = 100%; series mostly up to 91.7 µM. From the text: (§1) NIH Chemical Genomics Center [NCGC]
(§2) NIH Molecular Libraries Screening Centers Network [MLSCN]
(§3) National Institutes of Environmental Health Sciences [NIEHS]
(§4) National Toxicology Program [NTP]
We have developed a 1536-well cell-based assay for quantitative high throughput screening (qHTS) against a number of cell lines to determine in vitro caspase 3/7 activity of small molecules. This particular assay uses the SH-SY5Y cell line which is derived from human neuroblastoma.
(§5) NCGC Assay Protocol Summary:
The Caspase-Glo 3/7 assay (Promega) is a homogeneous method to measure caspase-3 and caspase-7 activities in cultured cells. The quantitation of caspase 3/7 activity is based on the cleavage of a peptide-aminoluciferin substrate. After caspase cleaves the substrate the free aminoluciferin is liberated and serves as the substrate of luciferase, which generates the light. The luminescent signal is proportional to the amount of caspase 3/7 activity present.
(§6) Using the Caspase-Glo 3/7 assay, the amount of caspase 3/7 activity was measured in the SH-SY5Y cell line with complete culture medium following compound treatment for 16 hours. The assay was performed in opaque white 1536-well plates. In the screen, staurosporine and doxorubicin were used as positive controls. Library compounds were measured for their ability to cause the activation of caspase 3/7 in the cell line, as reflected by an increase in luminescence signal, in a concentration-dependent manner. Data were normalized to the controls for basal activity (DMSO only) and 100% stimulation (10 uM staurosporine). AC50 values were determined from concentration-response data modeled with the standard Hill equation.
qHTS protocol for caspase 3/7 assay in SH-SY5Y cells
(§7) [Step] [Parameter] [Value] [Description]
1. Reagent; 5 uL; 1500 SH-SY5Y cells/well
(§8) 2. Time; 5 hr; 37 °C incubation
4. Controls; 23 nL; doxorubicin 7 pM to 100 uM & staurosporine 1.4 pM to 20 uM
(§9) 5. Time; 16 hr; 37 °C incubation
(§10) 6. Reagent; 5 uL; Caspase-Glo 3/7 reagent
(§11) 7. Time; 1 hr; Room Temperature
(§12) 8. Detection; Luminescence; Viewlux plate reader
Keywords: caspase 3/7, apoptosis, SH-SY5Y cell line, luminescence, NTPHTS, NTPHTS_NCGC, NIEHS, EPA, DSSTox, MLSMR, MLSCN, NIH Roadmap, qHTS, NCGC

Test [6] in a line: Cellular Toxicity (caspase-3) BJ (AID 658). The following applies: BJ fibroblasts, luminescence, normalized: DMSO 0%, staurosporine 100%; series mostly up to 91.7 µM. The essentials:
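Plated BJ cells (1000/well) rested 5 hr, received compound for 16 hr at 37 °C, then Caspase-Glo 3/7 reagent for 1 hr at room temperature before luminescence reading.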

The nature of test [7]: Cellular Toxicity (caspase-3) MRC-5 (AID 659). The following applies: MRC-5 cells, luminescence, normalized: DMSO 0%, 10 µM staurosporine 100%; series mostly up to 91.7 µM. The essentials:
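Apoptosis readout in MRC-5 cells: luciferase light generated after caspase 3/7 cleaves a peptide-aminoluciferin substrate, measured post 16 hr compound incubation at 37 °C.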

Test [8] is described as follows: Cellular Toxicity (caspase-3) Mesangial (AID 660).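 Note: cells exposed to compound for 16 h before the caspase read.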 The settings on record: mesangial cells, normalized: DMSO 0%, 100 µM tamoxifen 100%; series mostly up to 91.7 µM. In short, it runs like this:
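AC50 values come from Hill-equation fits of caspase 3/7 activation, measured as Caspase-Glo luminescence in human glomerular mesangial cells exposed to compound for 16 h at 37 °C; 100% set by 100 uM tamoxifen.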

A short description of test [9]: Cellular Toxicity (caspase-3) SK-N-SH (AID 661). The settings on record: SK-N-SH caspase-3 activation, qHTS, DMSO as zero, staurosporine as full; series mostly up to 91.7 µM.
From the text: as §1, §2, §3, §4
We have developed a 1536-well cell-based assay for quantitative high throughput screening (qHTS) against a number of cell lines to determine in vitro caspase 3/7 activity of small molecules. This particular assay uses the SK-N-SH cell line which is derived from human neuroblastoma.
as §5
The Caspase-Glo 3/7 assay (Promega) is a homogeneous method to measure caspase-3 and caspase-7 activities in cultured cells. The quantitation of caspase 3/7 activity is based on the cleavage of a peptide-aminoluciferin substrate. After caspase cleaves the substrate the free aminoluciferin is liberated and serves as the substrate of luciferase, which generates the light. The luminescent signal is proportional to amount of caspase 3/7 activity present.
as §6, with “SK-N-SH” for “SH-SY5Y”, “screen, tamoxifen and” for “screen,”, “staurosporine” for “staurosporine and doxorubicin”
qHTS protocol for caspase 3/7 assay in SK-N-SH cells
as §7
1. Reagent; 5 uL; 1500 SK-N-SH cells/well
as §8
4. Controls; 23 nL; Tamoxifen 0.23 uM to 100 uM & staurosporine 1.4 pM to 100 uM
as §9, §10, §11, §12
Keywords: caspase 3/7, apoptosis, SK-N-SH cell line, luminescence, NTPHTS, NTPHTS_NCGC, NIEHS, EPA, DSSTox, MLSMR, MLSCN, NIH Roadmap, qHTS, NCGC
(Quantitative high-throughput screening tests each substance at several concentrations.)

In test [10] the target is 3',5'-cyclic-AMP phosphodiesterase 4B (Homo sapiens) (UniProt Q07343). Put plainly: qHTS Assay for Inhibitors of PDE-IV (AID 607; active = well fitted activation curve with a large enough effect in the main read-out, with a control signal flat, not every such curve was filed as active; note: potency is the fitted concentration of half-maximal effect). The following applies: HEK293 ACTOne CNG channel cells, membrane potential fluorescence; series mostly up to 22.9 µM. The essentials:
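The readout is membrane depolarisation from a cAMP-sensing CNG channel, detected with a potential dye at ex 535/em 590. Cells were HEK293-derived (endogenous PDE-IV) at 1000 cells/well, titrated up to 22.9 uM final.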

3',5'-cyclic-AMP phosphodiesterase 4B (Homo sapiens), sequence (Q07343 whole entry, looked up): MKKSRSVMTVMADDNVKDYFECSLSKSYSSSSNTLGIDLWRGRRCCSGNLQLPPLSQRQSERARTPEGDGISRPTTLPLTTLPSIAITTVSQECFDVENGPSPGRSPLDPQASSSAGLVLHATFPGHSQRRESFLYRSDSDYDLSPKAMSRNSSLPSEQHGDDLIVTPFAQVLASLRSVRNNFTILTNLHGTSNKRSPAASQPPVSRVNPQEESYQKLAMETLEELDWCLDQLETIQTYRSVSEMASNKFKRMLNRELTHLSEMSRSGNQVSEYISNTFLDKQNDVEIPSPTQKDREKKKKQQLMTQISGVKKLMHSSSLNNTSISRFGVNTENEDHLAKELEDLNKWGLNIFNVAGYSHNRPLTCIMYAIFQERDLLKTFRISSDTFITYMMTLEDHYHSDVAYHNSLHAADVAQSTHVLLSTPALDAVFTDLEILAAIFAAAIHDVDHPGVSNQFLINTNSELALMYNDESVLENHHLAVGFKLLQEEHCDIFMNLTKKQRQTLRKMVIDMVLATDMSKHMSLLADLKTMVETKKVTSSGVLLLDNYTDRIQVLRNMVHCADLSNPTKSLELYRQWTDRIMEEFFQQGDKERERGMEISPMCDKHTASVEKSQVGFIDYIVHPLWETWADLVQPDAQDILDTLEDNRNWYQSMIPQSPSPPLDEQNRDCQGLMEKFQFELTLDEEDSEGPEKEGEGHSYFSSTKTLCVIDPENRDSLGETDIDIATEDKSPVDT

As to `COC(C)=O`, the result in test [1], in [2], in test [4], in test [5], in [6] and in [7] was inactive. For the same compound, the call in test [8] and in test [9] was inactive. The caspase-3 activation in test [3] was -0.555%.

Regarding `NCCCC(=O)O`, in [10], the Potency entry was “inactive”.

With `Cc1ccc(OC[C@H](O)[C@H](C)NC(C)C)c2c1CCC2`, the Potency result in test [10] is “inactive”.

Take `CC(=O)C1=C(O)C=C2Oc3c(C(C)=O)c(O)c(C)c(O)c3[C@]2(C)C1=O`: the Potency result in test [10] is “inactive”.

As to `CCCCCCCCCC(=O)O`, the outcome in test [1], in [2], in test [4], in test [5], in test [6] and in test [7] was inactive. Moreover, the call in test [8] and in [9] was inactive. Further, the caspase-3 activation in test [3] was -4.13%.

On to `O=C(O)CC(O)(CC(=O)O)C(=O)O`, for which the compound was called inactive in test [1], in test [2], in test [4], in test [5], in test [6] and in [7]. In addition, the result in [8] and in test [9] was inactive. Besides, the caspase-3 activation in [3] is 101% (active).

Turning to `C=Cc1ccccc1`, the outcome in test [1], in test [2], in [4], in [5], in test [6] and in test [7] was inactive. Moreover, the compound was classed as inactive in test [8] and in test [9]. Moreover, in test [3], the caspase-3 activation was -0.459%.

Take `COc1ccc2[nH]c(=O)c3c(c2c1)OC(C)(C)C=C3`: the Potency result in test [10] is “inactive”.

As for `CN(C)Cc1ccccc1`, the outcome in test [1], in [2], in [4], in test [5], in test [6] and in test [7] was inactive. For the same compound, the compound was called inactive in test [8] and in [9]. For the same compound, the caspase-3 activation in test [3] was 0.691%.

`COc1cc(C[C@H]2C(=O)OC[C@@H]2Cc2ccc(OC)c(OC)c2)ccc1O`: in test [10], the Potency is 3.79 µM (active).

Regarding `O=C(O)c1cc2ccccc2c(Cc2c(O)c(C(=O)O)cc3ccccc23)c1O`, in test [10], the Potency entry was “inactive”.
